Activity remaining data for 40 compounds are collected here from PubChem BioAssay.

Unmarked numbers belong to inactive results. No rule for the calls is given here.

The test relates to Aerobactin synthetase IucA (Klebsiella pneumoniae hvKP1). Briefly: IucA enzyme inhibition, primary screen, biochemical, Spectrum library (AID 1346200).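 Also: 100% = wells without compound and 0% = wells lacking enzyme.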 Conditions: malachite green pyrophosphate, A620, at 8 µM, hits give low values.
In the case of `COC(=O)C[C@@H]1C2(C)C(=O)[C@@H](CC3=C4CC(=O)O[C@@H](c5ccoc5)[C@]4(C)CCC32)[C@H](OC(C)=O)C1(C)C` (stereo not given in full), the activity remaining is 112%.
Next, `CN1CCC[C@H]1c1cccnc1`: 117%; `O=C(O)/C=C(\CC(=O)O)C(=O)O`: 89.8%.
Next, `O=c1c(O)cccc2cc(O)c(O)c(O)c12`: 107%; `C[C@]12CCC3c4ccc(OS(=O)(=O)O)cc4CCC3C1CC[C@H]2O` (stereo not given in full): 102%.
Turning to `O=C1c2ccccc2C(=O)c2c(O)c(O)cc(O)c21`, the activity remaining is 118%.
The value for `Cc1onc(-c2ccccc2Cl)c1C(=O)N[C@@H]1C(=O)N2[C@@H]1SC(C)(C)[C@@H]2C(=O)O` was 96.2%.
Next, `CCC(=O)O[C@]1(C(=O)CCl)[C@@H](C)CC2C3CCC4=CC(=O)C=C[C@]4(C)[C@@]3(F)[C@@H](O)C[C@@]21C` (stereo not given in full): 112%; `CC(=O)c1ccc2c(c1)N(CCCN(C)C)c1ccccc1S2`: 104%; `CC[C@H]1OC(=O)C[C@@H](O)[C@H](C)[C@@H](O[C@@H]2O[C@H](C)[C@@H](O[C@H]3C[C@@](C)(O)[C@@H](O)[C@H](C)O3)[C@H](N(C)C)[C@H]2O)[C@@H](CC=O)C[C@@H](C)C(=O)/C=C/C(C)=C/[C@@H]1CO[C@@H]1O[C@H](C)[C@@H](O)[C@@H](OC)[C@H]1OC`: 112%.
For the compound `COc1cc(S(C)=O)ccc1-c1nc2ncccc2[nH]1` (stereo not given), the activity remaining is 108%.
Next, `CC(C)NCC(O)COc1ccc(CC(N)=O)cc1` (stereo not given): 117%; `C=C1[C@H]2CC[C@@]3(C)[C@H](c4ccoc4)OC(=O)C[C@]13O[C@H]1C[C@H](O)C(C)(C)[C@H](CC(=O)OC)[C@]12C`: 107%; `Cc1ncc([N+](=O)[O-])n1CCO`: 75.6%.
For `OC(Cn1cncn1)(Cn1cncn1)c1ccc(F)cc1F`, the activity remaining is 105%.
Take `CC(C)CCCC(C)N` (stereo not given): the activity remaining is 121%.
On to `CC(=O)Oc1cccc(O)c1`, for which the activity remaining was 114%.
As to `Cc1cc(=O)n(-c2ccccc2)n1C`, the activity remaining is 110%.
Next, `COc1ccc2c(c1)OC1(O)COc3cc(OC)c(OC)cc3C1=C2` (stereo not given): 107%.
The value for `C/C=C1\[C@H]2C=C(C)C[C@]1(N)c1ccc(=O)[nH]c1C2` was 122%; that for `O=C1NS(=O)(=O)c2ccccc21` was 102%.
For the compound `CC12CCC3C(=CCc4cc(O)ccc43)C1CCC2=O` (stereo not given), the activity remaining was 108%.
The value for `CCCCOc1cc(C(=O)NCCN(CC)CC)c2ccccc2n1` was 103%.
Next, `C[C@]12CCC3C(CC[C@H]4C[C@H](OS(=O)(=O)O)CC[C@]34C)C1CCC2=O` (stereo not given in full): 102%.
For `Cc1ccc2c(c1)CC[C@H]1CC(=O)CC[C@]21C`, the activity remaining was 112%.
The value for `Cc1c(C)c2c(c(C)c1O)CCC(C)(CCCC(C)CCCC(C)CCCC(C)C)O2` (stereo not given) was 105%; that for `CNCC[C@@H](Oc1ccccc1)c1ccccc1` was 111%; that for `COc1ccccc1OCC(O)COC(N)=O` (stereo not given) was 108%.
Next, `Cc1c(NC(=O)c2cccnc2)c(=O)n(-c2ccccc2)n1C`: 85.4%.
Consider `O=C(O)[C@H](O)[C@@](O)(Cc1ccc(O)cc1)C(=O)O`, for which the activity remaining was 103%.
Next, `C=C[C@@](C)(O)CCC1C(=C)C[C@H](OC(C)=O)C2C(C)(C)CCCC12C` (stereo not given in full): 118%.
The value for `CC1(C)OCC(C2OC(=O)C(O)=C2O)O1` (stereo not given) was 87.7%.
Turning to `Oc1ccc(Cl)c2cccnc12`, the activity remaining is 121%.
As for `Cc1ccc2c(Cl)cc(Cl)c(O)c2n1`, the activity remaining is 85.6%.
Next, `O=c1cc(-c2cc(O)c(O)c(O)c2)oc2cc(O)cc(O)c12`: 101%.
As to `CCCC(=O)O[C@]1(C(=O)CO)CCC2[C@@H]3CCC4=CC(=O)CC[C@]4(C)C3[C@@H](O)C[C@@]21C` (stereo not given in full), the activity remaining was 79%.
`C[C@H]1CC[C@@H](C(C)(C)O)CC2=C1CC[C@@H]2C`: the activity remaining is 102%.
The value for `CC1=C(C(=O)O)N2C(=O)[C@@H](NC(=O)C(N)c3ccc(O)cc3)[C@H]2SC1` (stereo not given in full) was 103%.
The value for `Cc1cc(C(C)(C)C)c(O)c(C(C)(C)C)c1` was 110%; that for `COC(=O)[C@@H]1C(O)CC[C@H]2CN3CCc4c([nH]c5ccccc45)[C@@H]3C[C@@H]21` (stereo not given in full) was 96.8%.
